Assay results: PubChem BioAssay AID1001 (Sanford-Burnham Center for Chemical Genomics, 2008)
The whole screen tested about 200,000 compounds, of which about 50 (0.03%) were called active. No rule for the calls is given here. The sample as a whole holds a higher share of actives than the screen did. Results with a measured potency or affinity are listed apart.

What follows are molecules tested against Alkaline phosphatase, tissue-nonspecific isozyme (Homo sapiens) (UniProt P05186) (assay: stimulation of alkaline phosphatase TNAP activity – biochemical, luminescent, no phosphate acceptor, uHTS, primary screen (AID 1001)). Details: purified TNAP, luminescent activation assay, at 20 µM, active compounds read high.
Chain of Alkaline phosphatase, tissue-nonspecific isozyme (Homo sapiens) (P05186 whole entry, looked up): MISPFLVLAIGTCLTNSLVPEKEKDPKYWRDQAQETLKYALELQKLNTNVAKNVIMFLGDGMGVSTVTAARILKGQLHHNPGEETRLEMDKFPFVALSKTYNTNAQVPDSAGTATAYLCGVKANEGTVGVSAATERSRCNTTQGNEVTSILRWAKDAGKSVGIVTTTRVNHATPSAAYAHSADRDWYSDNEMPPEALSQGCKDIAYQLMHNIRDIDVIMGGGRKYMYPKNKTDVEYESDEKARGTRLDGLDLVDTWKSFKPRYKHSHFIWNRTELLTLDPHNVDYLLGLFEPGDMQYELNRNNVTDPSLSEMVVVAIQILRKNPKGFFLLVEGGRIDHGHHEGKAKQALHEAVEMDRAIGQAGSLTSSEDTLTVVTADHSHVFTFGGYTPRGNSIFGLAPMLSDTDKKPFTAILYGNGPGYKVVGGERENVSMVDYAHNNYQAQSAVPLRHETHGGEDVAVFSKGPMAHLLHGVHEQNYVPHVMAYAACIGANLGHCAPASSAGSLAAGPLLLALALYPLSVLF

SMILES	activation fold
O=C(CSc1nnc(-c2ccccc2)n1-c1ccc(Cl)cc1)N/N=C/c1ccco1	1 (inactive)
COc1ccc(/C=C2/SC(=O)N(CC(=O)NCCC(C)C)C2=O)cc1OC	1.1 (inactive)
O=C(CN1CCOCC1)NCCC12CC3CC(CC(C3)C1)C2	1.2 (inactive)
C=CCNC(=S)NNC(=O)C(CCCC)CC(C)O (configuration not stated)	1.7 (inactive)
CCN1/C(=C/C=C/C=C/c2sc3ccccc3[n+]2CC)Sc2ccccc21	53.2 (active)
CCCCC(=O)Nc1ccc(C(=O)OC2CCCCC2)cc1	1 (inactive)
Cc1ccc(C)c(NC(=O)CS(=O)(=O)c2c[nH]c3ccccc23)c1	1 (inactive)
CNC(=S)NC1CC2CCCC(C1)N2Cc1ccc(C)cc1 (configuration not stated)	1.1 (inactive)
CCOC(=O)C1(Cc2cccc(OC)c2)CCN(Cc2cnc(C)s2)CC1	1 (inactive)
CCc1ccc(CNC(=O)Cn2nc(-c3ccccc3)ccc2=O)cc1	1 (inactive)
COC(=O)c1ccc(N=Cc2c(C(F)(F)F)[nH][nH]c2=O)cc1	0.8 (inactive)
O=C(Nc1ccccc1-c1ccccc1)NC1CC2CCCC(C1)N2Cc1ccc(F)cc1 (configuration not stated)	2.7 (inactive)
COc1ccc(Cl)cc1NC(=O)CN1CCC(n2nnc3cc(F)ccc32)CC1	1.5 (inactive)
Cc1cccc(C)c1NC(=O)C1(N(C(=O)c2ccccn2)c2ccc(O)cc2)CCCCC1	1 (inactive)
O=C(NCCCn1ccnc1)/C(=C\c1cccnc1)NC(=O)c1ccccc1F	1 (inactive)
CCNC(=S)NC1CC2CCC(C1)N2Cc1ccccc1 (configuration not stated)	1 (inactive)
CCN(CC)c1ccc(N=Cc2ccc(N(CC)CC)cc2O)cc1	6 (active)
COCCNC(=S)N/N=C(\C)c1ccccc1OC	1.1 (inactive)
Cc1ccc(CNC(=O)C2(NC(=O)Nc3ccc(C)cc3)CCCCC2)cc1	1.2 (inactive)
CC(C)CCC(C(=O)O)C(C)CC(=O)NNC(=O)c1ccco1 (configuration not stated)	1.1 (inactive)
CCC(=O)Nc1ccc(/C(C)=N\NC(=O)c2ccc(C)s2)cc1	1 (inactive)
O=C(CCN1C(=O)/C(=C/c2ccccc2)SC1=S)NNC(=O)c1cccnc1	1.6 (inactive)
O=C1N(CCCN2C(=O)C3(OCCO3)c3ccccc32)c2ccccc2C12OCCO2	1 (inactive)
C/C(=N\NC(=O)c1ccc(Cn2cc([N+](=O)[O-])cn2)o1)c1cccc(NC(=O)C(C)C)c1	1.1 (inactive)
Cc1cc([N+](=O)[O-])nn1CC(=O)Nc1ccc(F)cc1	1.1 (inactive)

SMILES	activation fold
O=C(COc1ccc(Cl)cc1)NCc1nnc(SCC(=O)NCCc2ccccc2)o1	1.1 (inactive)
O=C1c2ccc(Br)cc2C(=O)N1c1ccc(Cc2ccncc2)cc1	1.1 (inactive)
COc1ccc(Cl)cc1NC(=O)CN1CCC(n2nnc3ccccc32)CC1	1.1 (inactive)
Cn1c(=O)c2c(nc(N/N=C3\CCCc4ccccc43)n2Cc2ccc(F)cc2)n(C)c1=O	2.2 (inactive)
COc1cccc(/C=N/NC(=O)c2[nH]c(C)c(C(=O)N/N=C/c3cccc(OC)c3)c2C)c1	1.2 (inactive)
CCOc1cc(-n2cnnn2)c(OCC)cc1NC(=O)c1cnccn1	1.1 (inactive)
CC1CCN(Cc2nc(Cl)c3c4c(sc3n2)CCC4)CC1	1 (inactive)
Cc1cccc2sc(NC(=O)CN(C)S(=O)(=O)c3ccc(Br)s3)nc12	1 (inactive)
O=C(NCCCN1CCCC1=O)c1ccc(OCc2ccccc2)cc1	1.1 (inactive)
O=C(NC1CCCCC1)C1CCN(C(=O)c2ccc(-c3ccccc3)cc2)CC1	1.1 (inactive)
O=C(CSc1nnc(C2COc3ccccc3O2)o1)Nc1nccs1 (configuration not stated)	1.2 (inactive)
N=c1c2c(-c3ccccc3)c(-c3ccccc3)n(Cc3ccco3)c2ncn1CCCn1ccnc1	2.7 (inactive)
COC(=O)Cn1c(CN2CCC(Cc3ccccc3)CC2)nc2c1c(=O)n(C)c(=O)n2C	1.1 (inactive)
C/C(=N\NC(=O)c1nn(C)cc1Cl)c1ccncc1	1.2 (inactive)
COc1ccc(C2C(C(=O)OC3CCCCC3)=C(C)Nc3nnnn32)c(OC)c1OC (configuration not stated)	1 (inactive)
COC(=O)Nc1nnc(CCc2ccccc2)s1	0.9 (inactive)
COC(=O)NNC(=O)c1ccc(C(C)(C)C)cc1	1.1 (inactive)
COc1ccc(C)cc1-n1[nH]nnc1=S	1 (inactive)
CCCc1cc(C(=O)NNC(=S)NCC)c2ccccc2n1	1.1 (inactive)
CCOCCCNC(=O)CCC(=O)NNc1nc2ccccc2c2nc(-c3ccccc3)nn12	2.1 (inactive)
O=c1[nH]c(NCCO)nc2c1C1(CCCCC1)Cc1ccccc1-2	1 (inactive)
COc1cc(NC(=O)CN2CCCCC2)c(C)cc1[N+](=O)[O-]	1.1 (inactive)
COCc1nnc(NC(=O)c2ccc(OC)cc2OC)s1	1.1 (inactive)
Cn1cccc1C(=O)C(=O)Nc1ccccc1C(F)(F)F	1.2 (inactive)
O=c1cc(NCc2ccc3c(c2)OCO3)[nH]c(=O)n1-c1ccc(Cl)cc1	1.1 (inactive)

SMILES	activation fold
O=C(CSc1nnc(-c2ccncc2)n1Cc1ccccc1)NCCc1ccccc1	1.2 (inactive)
COc1ccc2nc(C)cc(SCC(=O)NNC(=O)COc3ccc(C)cc3)c2c1	1.1 (inactive)
CC(=O)c1ccc(NC(=O)COc2ccc3c(c2)OCO3)cc1	1.1 (inactive)
COc1ccc(/C=C2\SC(=O)N(CC(=O)NNC(=O)c3ccccc3O)C2=O)cc1OC	2.4 (inactive)
Cc1ccc(CC(=O)Nc2nc3ccccc3s2)cc1	1 (inactive)
CN(CCO)C(=O)CCC(=O)Nc1ccc(S(N)(=O)=O)cc1	1.1 (inactive)
Cc1nc(N2CCN(C(c3ccccc3)c3ccccc3)CC2)nc2c1C(=O)CCC2	1.1 (inactive)
COC(=O)c1sccc1NC(=O)Cn1nnc(-c2ccc(C)cc2)n1	1 (inactive)
Cc1ccc(/C=N/NC(=O)c2nn(C)cc2Cl)cc1	1.1 (inactive)
CCn1cc(S(=O)(=O)CC(=O)Nc2ccc3c(c2)OCCO3)c2ccccc21	1.1 (inactive)
CCN1/C(=C/C(C)=C/c2sc3ccccc3[n+]2CC)Sc2ccccc21	0.4 (inactive)
Cc1coc(C)c1C(=O)CC1(O)C(=O)N(CCc2ccccc2)c2ccccc21 (configuration not stated)	1.1 (inactive)
COc1cccc(OCCOCCNCCO)c1	1.1 (inactive)
Cc1c(C(=O)Oc2cc(N)n(S(C)(=O)=O)n2)cccc1[N+](=O)[O-]	1 (inactive)
CCOC(=O)CSc1nnc(NCC(=O)OC(C)C)c(=O)[nH]1	1.2 (inactive)
CCOc1ccccc1-c1c2cc(O)c(=O)cc-2oc2cc(O)c(O)cc12	0.6 (inactive)
O=S(=O)(Nc1ccc2c(c1)OCO2)c1ccccc1	1.1 (inactive)
COC(=O)c1cc(O)c(O)c(O)c1	1 (inactive)
C=CCNC(=S)NNC(=O)C(CCC(C)C)CC(C)(C)O (configuration not stated)	1.1 (inactive)
C=CCNC(=O)c1cc(-c2ccc(Br)cc2)on1	1.2 (inactive)
COc1ccc(-n2cc(CNCCc3cscn3)c(-c3ccccc3Cl)n2)cc1	1.1 (inactive)
O=C(NNC(=O)C(c1ccccc1)c1ccccc1)c1ccccn1	1.5 (inactive)
Cc1cccc(NCc2nc(-c3ccccc3)no2)c1	1.1 (inactive)
Clc1ccc(OCCn2ccnc2)c(Cl)c1	1 (inactive)
COCCCNC(=O)CCC(=O)NNc1nc2ccccc2c2nc(-c3ccccc3)nn12	2.3 (inactive)

SMILES	activation fold
COc1cccc(C(=O)NNC(=O)c2ccccc2-n2cccc2)c1	1.3 (inactive)
Cc1cc2oc(=O)cc(CN3CCN(Cc4ccccc4)CC3)c2cc1Cl	1 (inactive)
Cc1sc2nc(-c3ccccn3)[nH]c(=O)c2c1-c1ccccc1	1.4 (inactive)
CCOC(=O)c1csc(Nc2nc3ccc(F)cc3s2)n1	1.1 (inactive)
CCCCCCCC(=O)NNC(=O)c1ccc(F)cc1	2.1 (inactive)
COc1ccccc1NC(=S)NNC(=O)c1nn(C)c(C)c1Cl	1.2 (inactive)
Cc1ccc(-c2csc(NC(=O)CSC3=NCCS3)n2)cc1	1.1 (inactive)
O=C(O)c1ccc(CNC(=O)c2ccc(C(F)(F)F)cc2)cc1	1 (inactive)
COCCNC(=S)N/N=C(\C)c1ccccc1F	1 (inactive)
CCSC1=C(C#N)C2(CCCC2)C(C#N)=C(N)N1	1 (inactive)
Cn1c(=O)c2c(ncn2CC(=O)N/N=C/c2ccco2)n(C)c1=O	1.1 (inactive)
COc1ccc(C(=O)N/C(=C\c2ccccc2)C(=O)NC(CC(C)C)C(=O)O)cc1 (configuration not stated)	1.1 (inactive)
OCCCN1c2ccccc2Nc2nnc(-c3ccccc3)cc21	1.5 (inactive)
Cn1c(NCCCO)nc2c(c1=O)C1(CCCCC1)Cc1ccccc1-2	1 (inactive)
CC(/C=N/NC(=O)Cc1cccs1)=C\c1ccccc1	1 (inactive)
COc1ccccc1CC(Cc1nc2ccccc2[nH]1)c1nc2ccccc2[nH]1 (configuration not stated)	2.8 (inactive)
CCOC(=O)c1ccc(NCc2ccc3c(c2)OCO3)cc1	1 (inactive)
Cc1sc(NC(=O)CSc2nnc(COc3ccc(Cl)cc3)n2C)c(C#N)c1C	1.1 (inactive)
Clc1ccc(SCCn2ccnc2)cc1	1.1 (inactive)
Cc1ccc2nc(-c3ccccc3)c(CN3CCN(c4ccccc4F)CC3)n2c1	1.1 (inactive)
CCOc1ccc(-n2cc(-c3ccccc3)c3c(N4CCOCC4)ncnc32)cc1	1.1 (inactive)
Cc1ccccc1NC(=O)c1ccc(S(=O)(=O)C(F)F)cc1	1.1 (inactive)
